Source: PubChem BioAssay
HT1080-NT tox = qHTS for induction of synthetic lethality in tumor cells producing 2HG: qHTS for the HT-1080-NT fibrosarcoma cell line; HT-1080-NT fibrosarcoma viability, CellTiter-Glo ATP luminescence, 48 h; Potency, µM (doses to about 46.1 µM), most hits filed as cytotoxic; 1.6% of 360,000 active; AID 686970, 2013;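 also: NT is the 2HG producing partner of a matched IDH1 knockdown line; nearly all actives have a fitted effect of over 55% in size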
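Luminescent CellTiter-Glo readout after 48 hours of compound exposure at 37 degrees C defined viability of HT-1080-NT cells. Activity was normalized to DMSO wells and cell-free media wells; concentration-response curves were fitted and assigned curve classes.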
HT1080 IDH1KD tx = qHTS for induction of synthetic lethality in tumor cells producing 2HG: qHTS for the HT-1080-IDH1KD cell line; HT-1080 IDH1 knockdown viability, ATP luminescence, 48 h; Potency, µM (doses to about 46.1 µM), most hits filed as cytotoxic; 2% of 360,000 active; AID 686971, 2013
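Viability of IDH1-knockdown HT-1080 fibrosarcoma cells was assessed by CellTiter-Glo after 48 h at 37 °C with titrated compound; concentration-effect curves were classified by fit quality and response size.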
MCF10A rereplic = A quantitative high throughput screen for small molecules that induce DNA re-replication in MCF 10a normal breast cells | AID 624296, 2012 | Potency, µM (top dose mostly 46.1 µM), usual class: activators | 2.9% of 350,000 active | MCF 10A DNA re-replication, Hoechst nuclear intensity, 48 h; also: nearly all actives have a fitted effect of over 50% in size
KB-V1 cytotox = qHTS assay for MDR1-selective chemotherapeutics: Primary screen using the drug-selected MDR subline cells KB-V1; KB-V1 MDR cells viability, CellTiter-Glo, 72 h; Potency, µM (top dose mostly 46.1 µM), hits mostly cytotoxic; 3.4% of 400,000 active; AID 1347076, 2019; also: nearly all actives have a fitted effect of over 60% in size
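KB-V1, DMEM (no phenol red) + 10% FBS; cpd pin-transferred, titration series; 72 h, 37 degrees C; CellTiter-Glo, luminescence. Data normalized, curve-fit.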
SW480 rerep = A quantitative high throughput screen for small molecules that induce DNA re-replication in SW480 colon adenocarcinoma cells | SW480 DNA re-replication, Hoechst DNA content imaging, 48 h | Potency, µM (series often up to 46.1 µM), actives largely listed as activators | 1.8% of 340,000 active | AID 624297, 2012; also: nearly all actives have a fitted effect of over 55% in size
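Compounds, transferred as 23 nL by pin tool, were incubated with cells for 48 hr; DNA content per nucleus was then quantified by Hoechst staining and fluorescence plate imaging.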
KB-3-1 cytotox = qHTS assay for MDR1-selective chemotherapeutics: Primary screen using the parental adenocarcinoma cell KB-3-1. 1.4% of 400,000 active. KB-3-1 viability, CellTiter-Glo ATP luminescence, 72 h. Potency, µM (doses to about 46.1 µM), hits mostly cytotoxic; also: nearly all actives have a fitted effect of over 60% in size
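KB-3-1 parental drug-naive adenocarcinoma cells in DMEM/10% FBS, incubated 72 h at 37 C with pin-transferred compounds across a concentration series. Viability by CellTiter-Glo luminescence; concentration-response curves fitted after normalization.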
Of the large screens only hits and unclear results are named; the others gave an inactive call. Hits are enriched below; roughly 8% of the tested compounds scored in any of these assays. Calls follow the shape of the dose curve; as a rule, active = well fitted curve in the direction sought with a large enough effect; inconclusive = small, poorly fitted or top-dose-only effect, or another doubt; inactive = no such curve, though single readings can be large; an effect the other way counts as inactive or inconclusive.

Cc1cc(C)cc(SCc2noc(C(=O)NCCN(C)C)c2C(=O)NCCN(C)C)c1	HT1080-NT tox 18µM, HT1080 IDH1KD tx inconclusive, SW480 rerep inconclusive, KB-3-1 cytotox inconclusive
O=S(=O)(c1ccc(Cl)cc1)N1c2ccccc2Oc2nc3ccccc3nc21	MCF10A rereplic 15µM, KB-V1 cytotox inconclusive, KB-3-1 cytotox inconclusive
CCN1CCCC1CNC(=O)c1cc2c(-c3cccc(OC)c3)nn(C)c2s1 (stereo unspecified)	HT1080-NT tox 20.6µM, HT1080 IDH1KD tx inconclusive
CCc1ccc(N(C(=O)c2snc(C(N)=O)c2N)C(C(=O)NCC2CCCO2)c2cccs2)cc1 (stereo unspecified)	MCF10A rereplic 18µM, SW480 rerep inconclusive
CCOc1ccc(NC(=O)CSc2n[nH]c(N)n2)c([N+](=O)[O-])c1	none
CCCCCCn1cc(CN2CC(N3CCN(Cc4cccc(C)c4)CC3)CS2(=O)=O)nn1 (stereo unspecified)	none (no result: MCF10A rereplic, SW480 rerep)
O=C(Cc1ccccc1)Nc1c2c(nn1-c1cccc(Cl)c1)CS(=O)(=O)C2	KB-V1 cytotox 21µM
O=C(NC1CCCCCC1)c1ccc(S(=O)(=O)NCc2ccco2)cc1	HT1080-NT tox inconclusive, KB-V1 cytotox 20.6µM
COC(=O)C(C(=O)OC)C(C[N+](=O)[O-])c1ccc(OC)c(OC)c1 (stereo unspecified)	none
Cc1cccc(C(=S)N2CCOCC2)n1	none
O=C1Nc2ccccc2N(C(=O)c2ccc3ccccc3c2)C1c1nc2ccccc2[nH]1 (stereo unspecified)	HT1080-NT tox inconclusive, HT1080 IDH1KD tx inconclusive, KB-V1 cytotox 16.4µM, KB-3-1 cytotox inconclusive (no result: MCF10A rereplic, SW480 rerep)
CCOc1ccc(N(CC(=O)NCCSCc2ccccc2)S(=O)(=O)c2ccccc2)cc1	none
Cc1oc(-c2ccccc2F)nc1CSCC(=O)NC1CC1	SW480 rerep inconclusive
Cc1cccc(N(Cc2ccccc2)C(=O)c2ccc(S(C)(=O)=O)cc2)c1	KB-V1 cytotox inconclusive
CN(C)S(=O)(=O)c1cccc(NC(=O)c2cc(-c3cccs3)nn2-c2ccccc2)c1	MCF10A rereplic inconclusive, KB-V1 cytotox 5.8µM, SW480 rerep inconclusive
O=C(NCc1ccccn1)c1ccc(Cn2c(=S)[nH]c3ccccc3c2=O)cc1	none
COc1ccc(NC(=O)CN(C)C(=O)Cc2n[nH]c(=O)c3ccccc23)cc1	SW480 rerep 23µM
Cc1ccc(CN2C(=O)C(Cc3ccccc3)Nc3ncnc(N4CCOCC4)c32)cc1 (stereo unspecified)	none (no result: MCF10A rereplic, SW480 rerep)
C=CCN(CC=C)Cc1cc(=O)oc2ccc3ccccc3c12	HT1080-NT tox inconclusive, HT1080 IDH1KD tx inconclusive, KB-3-1 cytotox inconclusive (no result: MCF10A rereplic, SW480 rerep)
CCc1c(C)sc(NC(=O)OC)c1C(N)=O	none
NC(=O)C1CCN(C2=C(Cl)C(=O)c3ccccc3C2=O)CC1	HT1080-NT tox inconclusive, HT1080 IDH1KD tx 21µM, MCF10A rereplic 13µM, KB-V1 cytotox inconclusive, SW480 rerep inconclusive, KB-3-1 cytotox inconclusive
COc1ccc(-c2cc3nc(-c4ccccc4)cc(N4CCC(O)CC4)n3n2)cc1	HT1080-NT tox 18.4µM, HT1080 IDH1KD tx inconclusive, KB-V1 cytotox inconclusive
COc1ccc(C(=O)NC(Nc2ccc(C)cc2)C(Cl)(Cl)Cl)cc1 (stereo unspecified)	HT1080 IDH1KD tx inconclusive, KB-V1 cytotox 14.6µM, KB-3-1 cytotox inconclusive
Cc1ccc(Cl)cc1N1CCN(C(=O)c2ccc(NS(=O)(=O)c3c(C)noc3C)cc2)CC1	MCF10A rereplic 15µM, SW480 rerep inconclusive
Cc1cc(N2C(=O)C3CC=CCC3C2=O)cc(C)c1Br (stereo unspecified)	none
CS(=O)(=O)c1nc(-c2ccc(Br)cc2)cc(-c2ccccc2)c1C#N	HT1080-NT tox inconclusive, HT1080 IDH1KD tx inconclusive, MCF10A rereplic 5.8µM, SW480 rerep 3.7µM, KB-3-1 cytotox inconclusive
Cc1oc(-c2ccc(Cl)cc2)nc1CN1CCC(C(=O)NCCCN2CCCC(C)C2)CC1 (stereo unspecified)	HT1080-NT tox 13µM, HT1080 IDH1KD tx 16µM, SW480 rerep inconclusive, KB-3-1 cytotox inconclusive
Fc1cc(NCc2ccccc2)nc(NCc2ccccc2)n1	MCF10A rereplic inconclusive
CN(C)S(=O)(=O)c1cccc(C(=O)Nc2ccccc2Cl)c1	KB-V1 cytotox 16µM
CC(=O)c1ccc(N2CCN(C(=O)c3ccc(Cn4c(=S)[nH]c5ccc(N6CCOCC6)cc5c4=O)cc3)CC2)cc1	KB-V1 cytotox inconclusive
Brc1ccccc1OCCCCn1cnc2ccccc21	HT1080 IDH1KD tx inconclusive, MCF10A rereplic inconclusive, KB-V1 cytotox inconclusive, KB-3-1 cytotox 5.17µM
Clc1cccc(-c2nc(NCCN3CCOCC3)c3ccccc3n2)c1	HT1080-NT tox inconclusive, HT1080 IDH1KD tx inconclusive, KB-V1 cytotox 20.6µM
C=CCc1c(C)nc(SC)nc1Nc1ccc(C(C)=O)cc1	KB-V1 cytotox 11.6µM
COCc1cc(C)nc2sc(C(=O)Nc3ccccc3Br)c(N)c12	MCF10A rereplic inconclusive, SW480 rerep 1.84µM
Nn1c(SCC(=O)Nc2ccccc2)nnc(Cc2ccccc2)c1=O	KB-V1 cytotox inconclusive
CC1Cc2ccccc2N1C(=O)CSc1nnc(Cc2ccccc2)n1CCc1ccccc1 (stereo unspecified)	MCF10A rereplic inconclusive, KB-V1 cytotox 3.3µM, SW480 rerep inconclusive
COc1ccc(CCNc2nc(C)nc3c2nnn3Cc2ccccc2)cc1	none
CC1CCC(C(C)C)C(OCC(O)CN2CCN(Cc3ccccc3)CC2)C1 (stereo unspecified)	HT1080-NT tox 23µM, HT1080 IDH1KD tx inconclusive, MCF10A rereplic inconclusive, KB-V1 cytotox inconclusive, SW480 rerep inconclusive, KB-3-1 cytotox inconclusive
Cc1cc(C(=O)Cn2cc([N+](=O)[O-])ccc2=O)c(C)n1CC1CCCO1 (stereo unspecified)	none
CC1(C(=O)NC2CCCCC2)CCC(=O)N1Cc1ccc2c(c1)OCO2 (stereo unspecified)	none
N#C/C(=C\c1c(N(Cc2ccccc2)Cc2ccccc2)nc2ccccn2c1=O)C(N)=O	KB-V1 cytotox inconclusive
Cc1ccc(C)c(CSc2nnc(-c3cccnc3)o2)c1	KB-V1 cytotox 18µM
CN(CC(=O)Nc1ccc(Cl)c(C(F)(F)F)c1)CC(=O)NC1CCCCC1	MCF10A rereplic inconclusive, SW480 rerep inconclusive
Cc1ccc(NC(=O)c2cc(S(=O)(=O)NCCC3=CCCCC3)ccc2F)cc1	MCF10A rereplic inconclusive, KB-V1 cytotox 2.3µM, KB-3-1 cytotox inconclusive
